Measured values published in PubChem BioAssay AID743255 (National Center for Advancing Translational Sciences (NCATS), 2014).
The campaign covered roughly 390,000 compounds. About 910 (0.23%) were called active. Not shown: some 5% with an inconclusive outcome. Calls follow the shape of the dose curve; as a rule, active = well fitted inhibition curve with a large enough effect; inconclusive = small, poorly fitted or top-dose-only effect; inactive = no such curve, though single readings can be large or run the other way. The sample as a whole holds a higher share of actives than the screen did.

What follows are compounds tested against Ubiquitin carboxyl-terminal hydrolase 1 (Homo sapiens) (UniProt O94782) (assay: Inhibitors of USP1/UAF1: Primary Screen). Conditions: recombinant USP1/UAF1, Ub-Rhodamine cleavage fluorescence; series mostly up to 57.1 µM; activity change, negative = inhibition: at the top concentration.
Ubiquitin carboxyl-terminal hydrolase 1 (Homo sapiens), sequence (O94782 whole entry, looked up): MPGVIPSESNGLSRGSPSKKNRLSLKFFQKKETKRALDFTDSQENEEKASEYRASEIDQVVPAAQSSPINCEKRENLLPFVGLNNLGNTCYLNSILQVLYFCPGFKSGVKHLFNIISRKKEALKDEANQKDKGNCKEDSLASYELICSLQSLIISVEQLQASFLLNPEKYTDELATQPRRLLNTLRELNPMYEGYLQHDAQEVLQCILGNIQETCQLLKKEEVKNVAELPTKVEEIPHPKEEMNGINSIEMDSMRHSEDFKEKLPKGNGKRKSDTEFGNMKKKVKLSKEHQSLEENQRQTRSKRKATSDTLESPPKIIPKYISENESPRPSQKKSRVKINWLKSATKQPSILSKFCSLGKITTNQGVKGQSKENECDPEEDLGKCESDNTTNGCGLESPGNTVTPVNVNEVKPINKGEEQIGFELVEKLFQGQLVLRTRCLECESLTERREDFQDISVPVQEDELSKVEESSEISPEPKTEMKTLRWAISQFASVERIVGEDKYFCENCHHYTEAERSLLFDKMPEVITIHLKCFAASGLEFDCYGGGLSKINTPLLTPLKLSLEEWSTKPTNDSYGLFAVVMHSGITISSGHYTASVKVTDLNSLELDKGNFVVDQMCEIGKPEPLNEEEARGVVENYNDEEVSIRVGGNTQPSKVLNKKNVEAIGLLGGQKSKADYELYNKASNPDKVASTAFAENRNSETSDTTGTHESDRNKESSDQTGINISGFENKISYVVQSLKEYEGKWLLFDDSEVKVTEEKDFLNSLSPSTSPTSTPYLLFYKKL
Source text: Deubiquitinating enzymes (DUBs) are a class of enzymes that can cleave isopeptide bond formed between the C-terminal carboxylate of ubiquitin and a lysine side-chain amino group on the target protein. Among them, ubiquitin specific proteases (USPs) constitute the largest DUB family. Human USPs are emerging as promising targets for pharmacological intervention because of their connection to a number of human diseases, including prostate, colon and breast cancer (1, 2), pediatric acute lymphoblastic leukemia (3), and familial cylindromatosis (4). The advantage of inhibiting USPs lies in the potential specificity of therapeutic intervention that can lead to better efficacy and reduce nonspecific side effects. In a collaboration between the University of Delaware and the NIH Chemical Genomics Center, a high-throughput screen assay was developed to screen for USP1/UAF1 inhibitors. This miniaturized assay has a fluorescent read-out and is used to screen the NIH Molecular Libraries Small Molecule Repository (MLSMR) in order to identify a small molecule that inhibits USP1. NIH Chemical Genomics Center [NCGC] NIH Molecular Libraries Probe Centers Network [MLPCN] MLPCN Grant: DA030552 Assay Submitter (PI): Zhihao Zhuang, University of Delaware 1. Priolo, C., et al. (2006) The isopeptidase USP2a protects human prostate cancer from apoptosis. Cancer Res 66, 8625-8632 2. Popov, N., et al. (2007) The ubiquitin-specific protease USP28 is required for MYC stability. Nat Cell Biol 9, 765-774 3. De Pitta, C., et al. (2005) A leukemia-enriched cDNA microarray platform identifies new transcripts with relevance to the biology of pediatric acute lymphoblastic leukemia. Haematologica 90, 890-898 4. Kovalenko, A., et al. (2003) The tumour suppressor CYLD negatively regulates NF-kappaB signalling by deubiquitination. Nature 424, 801-805
3 microliters of reagents (buffer in columns 3 and 4 as negative control and 1nM USP1/UAF1 complex in columns 1, 2, and 5-48) are dispensed into Greiner black solid bottom 1536-well assay plates. Compounds are then transferred via Kalypsys pin tool equipped with 1536-pin array (10nl slotted pins, V&P Scientific, San Diego, CA). Following an incubation step of 15 min at room temperature, 1ul of Ub-Rho substrate (150nM final concentration) is added to initiate the reaction. The plates are immediately centrifuged at 1000 rpm for 15 seconds, and subsequently transferred to a ViewLux high-throughput CCD imager (PerkinElmer) wherein kinetic measurements of fluorescence are acquired using 480 nm excitation/540 nm emission filter set (6 reads every 60 seconds, see Table 1). All reagents are diluted in an assay buffer consisting of 50mM HEPES (pH 7.8), 0.5mM EDTA, 0.1 mg/ml BSA, 1mM TCEP, and 0.01% Tween-20.
% is scaled to controls: 0 for no effect and ±100 for the full control effect; potency is read from the fitted curve at half-maximal effect.
Also: nearly all actives have a fitted effect of over 60% in size.

Activity change, negative = inhibition, inactive:
O=C(Cn1cnc2c(oc3ccccc32)c1=O)Nc1ccc(OC(F)(F)F)cc1 -19.8%
CSc1nn(Cc2cccc(C)c2)c(N)c1S(=O)(=O)c1ccccc1 -28.8%
Cc1ccc(OCC(=O)OCc2cc(=O)n3nc(C4CC4)sc3n2)cc1C 5.46%
CCc1nc2cccnc2n1-c1ccc(CC(=O)Nc2c(C)cccc2C)cc1 16.9%
CCCC(=O)Nc1cc(C(=O)NCc2ccc(OC)cc2)ccc1S(=O)(=O)c1ccc(Cl)cc1 -8.93%
NS(=O)(=O)c1ccc2nc(NC(=O)COc3ccccc3)sc2c1 4.94%
CCC1CCCCN1Cc1c(O)ccc2c(=O)c(Oc3ccccc3Cl)c(C(F)(F)F)oc12 (stereo unspecified) -28.3%
CCC(=O)Nc1ccc(C)cc1-c1nc2ccccc2n(Cc2ccccc2)c1=O -10.8%
CCc1ccc(CNC(=O)C2CCN(c3nn4cc(-c5ccc(F)cc5)nc4s3)CC2)cc1 -6.33%
Cc1ccc(-c2nnc(Nc3ccc(OCC(N)=O)cc3)c3ccccc23)cc1S(=O)(=O)NCC1CCCO1 (stereo unspecified) -23.5%
NC(=O)c1ccc(N2CCOCC2)nc1 -9.85%
CCOc1ccc(CNC(=O)c2cccc(Nc3nc4ccccc4n4nnnc34)c2)cc1OC -12.5%
CCCN1CCN(CCCNC(=O)c2cnn(-c3ccc(C)cc3)c2-n2cccc2)CC1 -10.7%
CCCCNC(=O)c1cc(-c2ccc(Cl)c(Cl)c2)on1 -14%
COc1cc(OC)c(NC(=O)c2cnc(N3CCCC3)nc2C)cc1Cl -25.5%
O=C(CCSCc1ccccc1F)N1CCN(c2ccc(Cl)cc2)CC1 -7.91%
COCCN(CCOC)S(=O)(=O)c1ccc(C(=O)Nc2nc3c(s2)CCc2ccccc2-3)cc1 -9.11%
CCN(CCCNC(=O)c1ccc(Sc2ccc(C)cc2)c(NC(C)=O)c1)c1cccc(C)c1 -9.52%
COc1ccc(CCNC(=O)c2cc(=O)c3c(C)cc(C)cc3o2)cc1OC -23.3%
CN(C(=O)c1ccc2c(c1)N(Cc1cccc(Cl)c1)C(=O)c1ccccc1S2=O)C1CCCCC1 (stereo unspecified) -9.49%
O=C(CCn1c(=O)c2sccc2n(Cc2ccc(F)cc2)c1=O)NCc1ccc2c(c1)OCO2 -8.87%
O=C1OC(NC(=O)c2ccccc2)C(N2CCOCC2)=C1Cl (stereo unspecified) -15.5%
CCCN1C(=O)C(O)(CC(=O)c2ccc(CC)cc2)c2cc(Br)ccc21 (stereo unspecified) -6.09%
CCOc1ccc(CCNC(=O)c2ccc3c(c2)sc2nc(-c4ccc(F)cc4)cn23)cc1OCC 2.52%
O=C(CCOc1ccccc1)N(Cc1cccnc1)c1nc2ccc(Cl)cc2s1 -18.1%
Cc1cc(C)c(/C=C/c2onc(C)c2S(=O)(=O)N2CCC(C(=O)Nc3ccc(Cl)cc3C)CC2)c(C)c1 1.71%
CCc1nn(CC(=O)N2CCN(c3cccc(C(F)(F)F)c3)CC2)c(=O)c2cc3occc3n12 -7.28%
CCOc1ccc(OCC)c(NC(=O)c2cc(C)nc3c2c(C)nn3-c2cccc(Cl)c2C)c1 -1.64%
Fc1ccc(Nc2nc(SCc3ccccc3Cl)nc3ccccc23)cc1 -24.2%
O=C(CSc1ncc(-c2ccccc2)[nH]1)Nc1ccc(F)cc1F -5.56%
CCOC(=O)c1c(C)[nH]c(CCC(=O)Nc2ccc(OC)c(OC)c2)c1C -19%
COc1ccc(NC(=O)c2cc3cc(C)ccc3n2C)cc1 -6.32%
Cc1cccc(-c2nc(SCC(=O)Nc3cc(C)on3)c3c(=O)n(C)c(=O)n(C)c3n2)c1 -20.7%
CCN(C(=O)Cn1cnc2sc(C)c(S(=O)(=O)N3CCN(c4ncccn4)CC3)c2c1=O)c1ccccc1F -30%
Cc1ccc(Cn2c(CNC(=O)Cc3cccc(C)c3)nc3cccnc32)cc1 -24%
Cc1oc2ncnc(N3CCOCC3)c2c1C(=O)NCCc1ccccc1 -11.6%
Cc1ccc2cccc(NC(=O)c3ccc(OC(C)C)cc3)c2n1 -22.6%
CCOC(=O)c1cccc(NC(=O)C(Cc2ccccc2)NS(=O)(=O)c2cccc3nsnc23)c1 (stereo unspecified) -8.9%
Cc1ccc(C2CCN(C(=O)c3cnn(-c4ccccc4Cl)c3C3CCN(C(=O)OC(C)(C)C)CC3)C2)cc1 (stereo unspecified) -21.9%
COc1cccc(C(=O)NCc2ccc3c(c2)CCN3C(=O)c2ccncc2)c1 -9.61%
CCc1ccccc1NC(=O)c1ccc(F)c(S(=O)(=O)NC2CCCCCC2)c1 -12.3%
COc1c(Cl)cc(C(=O)N(Cc2ccccc2F)C2CCS(=O)(=O)C2)cc1Cl (stereo unspecified) 0.438%
COc1ccc(-n2c(SC)nc3sc4c(c3c2=O)CCN(C(C)=O)C4)cc1 -26.9%
O=C(CSc1nccn1C1CCCC1)Nc1cc(C(F)(F)F)ccc1Cl -20.3%
CCC(=O)N1CCc2cc(Br)cc(S(=O)(=O)Nc3ccc(C)cc3C)c21 -10.7%
COc1cccc(CNC(=O)CCC(=O)N2CC3CCCN3c3ccccc32)c1 (stereo unspecified) 4.94%
Cc1ccc(O)c(NC(=O)c2cc(-c3ccc(F)cc3)no2)c1 -11.8%
O=C(CCC(=O)N1CC2CCCN2c2ccccc21)NCc1ccccc1Cl (stereo unspecified) -12.9%
Cc1ccc2onc(CC(=O)N3CCN(c4ccc(Cl)cc4)CC3)c2c1 -10.2%
CC(=O)N1c2ccc(S(=O)(=O)N3CCCCCC3)cc2CC1C(=O)NCc1ccccc1C (stereo unspecified) -12.7%
CCc1ccccc1OCCSc1nc(-c2cccs2)nc2cc(=O)[nH]n12 -13.4%
CCn1c(=O)c2cc(C(=O)NCCc3ccc(Cl)cc3)sc2c2ccccc21 -21.3%
CC(=O)Nc1cc(C(=O)NCc2ccc(F)cc2Cl)ccc1Sc1ccc(Cl)cc1 -26.4%
CCOC(=O)c1c(SCC(=O)Nc2cccc(C)c2C)nc(=O)[nH]c1C -6.81%
CCc1cccc(NC(=O)CN(c2ccc(C)c(C)c2)S(=O)(=O)c2ccsc2C(=O)OC)c1 -10.4%
COc1ccc(-c2cn3c(n2)sc2cc(C(=O)Nc4ccc(F)cc4)ccc23)cc1 6.29%
CCc1ccc2oc(-c3ccc(NC(=O)c4cc5ccccc5o4)cc3)nc2c1 0.213%
CCOC(=O)c1c(S(=O)(=O)N2CCCC(C(=O)NCc3ccc(F)cc3)C2)c(C)n(CC)c1C (stereo unspecified) -24.5%
COc1ccc(NC(=O)CSc2nc3ccccc3[nH]2)cc1 -19.5%
CC(C)(C)OC(=O)N1CCC(c2c(C(=O)NCc3ccccn3)cnn2-c2ccc(F)cc2)CC1 7.78%
CCOC(=O)N1CCc2c(sc3c2C(=O)NC(c2ccccc2F)N3)C1 (stereo unspecified) -21.4%
O=S(=O)(NCC(c1ccccc1)N1CCc2ccccc21)c1ccccc1 (stereo unspecified) -27.1%
COCCn1c(N)c(NCc2ccccc2)c(=O)[nH]c1=O -19.4%
O=C(CSc1nccn1-c1ccc(F)cc1)Nc1cccc2ccccc12 -23%
Cc1ccc2c(=O)c(C(=O)c3ccc(F)cc3)cn(CC(=O)NC3CCCCC3)c2n1 2.13%
Cc1csc2nc(COC(=O)c3ccc(NC(=O)COc4ccccc4F)cc3)cc(=O)n12 -3.82%
COc1ccc(NS(=O)(=O)c2ccc(N3CCOCC3)c(NC(=O)c3ccccc3Br)c2)cc1 -5.81%
CCOC(=O)c1ccc(NC(=O)CSc2nc3c([nH]c4ccccc43)c(=O)n2C)cc1 -16.3%
CCOc1ccc(CCNC(=O)c2c(C)oc3ncn(C)c(=O)c23)cc1 -10.1%
CCc1ccc(CNC(=O)c2cc3c(=O)n(CC)c4ccccc4c3s2)cc1 -21.7%
Cc1ccc(OCC(=O)Nc2ccc(Cl)c(-c3nc4ccccc4[nH]3)c2)cc1C -1.29%
COc1ccc(Cc2nc3ccc(C(=O)NCc4ccccc4Cl)cc3o2)cc1 -2.36%
Clc1ccc(CSc2nncn3c2cc2occc23)cc1 -10.6%
COc1ccc(N2CCN(C(=O)CSCc3nc(-c4ccccc4Cl)oc3C)CC2)cc1 -26.2%
Cc1ccc(-c2nc3cccc(C)n3c2Nc2ccc3c(c2)OCCO3)cc1 -11.9%
CC1CCN(S(=O)(=O)c2ccc3c(c2)N(CC(=O)NCc2ccccc2Cl)C(=O)CO3)CC1 -20.5%
O=S(=O)(c1ccccc1)c1nc(-c2ccc(Cl)cc2Cl)oc1N1CCCCC1 -5.27%
CCN(CC)c1ccc(C2C(C(N)=O)=C(C)Nc3nc(SCc4ccccc4)nn32)cc1 (stereo unspecified) -32.9%
COc1cccc2c1cc1c(=O)n(CC(=O)N3CCN(c4cccc(Cl)c4)CC3)nc(C)n12 6.97%
COc1ccc(S(=O)(=O)NCC(c2ccc(N(C)C)cc2)N2CCc3ccccc32)cc1OC (stereo unspecified) -19.8%
CCc1ccc(NC(=O)c2cc(S(=O)(=O)N3CCCC(C)C3)cn2C)cc1 (stereo unspecified) -21.5%
COc1ccccc1-c1cc(C(F)(F)F)nc(S(=O)(=O)CCCC(=O)Nc2ccc(F)cc2F)n1 -27.7%
CC(NC(=O)c1cc(Sc2ccc(F)cc2F)nc2ccccc12)c1ccccc1 (stereo unspecified) -9.65%

Potency, active:
Oc1ccc2ccc3cccc[n+]3c2c1 28.2 µM
CC1(OC(=O)C2CCCC2)C(=O)C=C2C=C(c3ccc(C#N)cc3)OC=C2C1=O (stereo unspecified) 31.6 µM
COc1ccc2c(c1)Cc1sc(NC(=O)c3ccccc3Br)nc1-2 31.6 µM
O=C(O)C(c1ccccc1)N1C(=O)/C(=C\c2ccc(-c3cccc(Cl)c3)o2)SC1=S (stereo unspecified) 35.5 µM
O=C(/C=C(O)/C=C/c1ccc(O)cc1)/C=C/c1ccc(O)cc1 28.2 µM
CCOC(=O)CC1C(=O)NCCN1c1nc2c(C)cccn2c(=O)c1/C=C1\SC(=S)N(C(C)CC)C1=O (stereo unspecified) 8.91 µM
CN1/C(=C\C=C2\N=C(c3ccc(F)cc3)OC2=O)C(C)(C)c2ccccc21 28.2 µM
CN1C(=O)c2cccc3c(N)ccc(c23)C1=O 4.47 µM
Cc1cc2nc3c(=O)n(Cc4ccccc4)c(=O)[nH]c3nc2cc1N 25.1 µM
CCN(CCCNC(=O)c1cc2c(=O)n(CC)c3ccccc3c2s1)Cc1ccccc1 28.2 µM
O=C1Nc2ccc([N+](=O)[O-])cc2C1=Nc1cccc(CO)c1 25.1 µM
Brc1ccc(C2=CC(c3ccco3)n3ncnc3N2)cc1 (stereo unspecified) 31.6 µM
O=[N+]([O-])c1ccc(C=Nc2ccc(Cl)cc2Cl)s1 28.2 µM
